Reference: PubChem BioAssay (NCI)
The panel holds about 79,000 compounds, 15% with a hit somewhere; the sample as a whole holds those more often. Cut-off read from the data, not from the text of the source: active = growth inhibition above about 70%; inactive = the rest.

Tests used:
[1] = NCI Yeast Anticancer Drug Screen. Data for the rad50 strain (AID 155);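 note: 0% = growth of vehicle-only cultures of the same strain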; conditions: S. cerevisiae rad50 strain growth inhibition; at 50.0 µM; active compounds read high
In short: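 Vehicle-treated cultures provide the reference for the growth inhibition reported for compound-exposed, repair-deficient yeast.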

[2] = NCI Yeast Anticancer Drug Screen. Data for the mec2-1 strain (AID 157); conditions: S. cerevisiae mec2-1 strain, at 50.0 µM, active compounds read high
In short: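 Cells of the genetically defined mec2-1 yeast strain are incubated with test compound. Inhibition of growth is calculated against vehicle-treated controls.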

[3] = NCI Yeast Anticancer Drug Screen. Data for the sgs1 mgt1 strain (AID 161);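 note: 0% = growth of cultures given vehicle only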; conditions: S. cerevisiae sgs1 mgt1 strain, at 50.0 µM, active compounds read high
In short: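 Read-out: growth inhibition vs vehicle controls. Cells: mutant yeast strain deficient in DNA damage repair.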

[4] = NCI Yeast Anticancer Drug Screen. Data for the cln2 rad14 strain (AID 165);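 note: 0% = growth equal to vehicle treated cultures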; conditions: S. cerevisiae cln2 rad14 strain, at 50.0 µM, active compounds read high
In short: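 The screen exposed genetically defined yeast (cln2 rad14) to test compounds and scored growth inhibition relative to vehicle-treated controls.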

[5] = NCI Yeast Anticancer Drug Screen. Data for the bub3 strain (AID 167); conditions: S. cerevisiae bub3 mutant strain, at 50.0 µM, active compounds read high
In short: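 Mutant yeast screening strain plus compound; vehicle-treated cultures serve as the 0% inhibition reference.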

[6] = NCI Yeast Anticancer Drug Screen. Data for the mlh1 rad18 strain (AID 175); conditions: S. cerevisiae mlh1 rad18 strain growth inhibition; at 50.0 µM; active compounds read high
In short: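 Compound-treated yeast growth, normalised to vehicle controls. Strain bears defined DNA repair mutations.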

Measured: growth inhibition

O=C1CCCCCN1
inactive: [1] 18.5% | [2] 1.55% | [3] -9.95% | [4] -11.3% | [5] -5.1% | [6] 18.1%

CC12CCC3C(CCC4CC(OC5CCCCO5)CCC43C)C1CC/C2=C/C#N (stereo unspecified)
inactive: [1] 29.4% | [2] -7.5% | [3] 10.1% | [4] 10.3% | [5] 1.75% | [6] -2.65%

Cc1cc(C)c2c(=O)n(-c3ccc(Br)cc3)c(=S)n(-c3ccc(Br)cc3)c2n1
inactive: [1] 19.2% | [2] 4.35% | [3] -3.2% | [4] 12.8% | [5] -3.85% | [6] 23.5%

CCN(C/C=C/CN(CC)C(=S)Nc1ccccc1)C(=S)Nc1ccccc1
inactive: [1] 29.6% | [2] -7.85% | [3] 5.2% | [4] 18.8% | [5] -1.1% | [6] 9.8%

c1ccc(CNc2ncnc3n[nH]nc23)cc1
inactive: [1] -14% | [2] -11.8% | [3] 1.2% | [4] 0.3% | [5] 20.1% | [6] -8.3%

COc1cc(/C=C2\N=C(C)N(n3c(-c4ccccc4)nc4ccccc4c3=O)C2=O)cc(OC)c1OC
inactive: [1] -20.4% | [2] 19.6% | [3] 29.6% | [4] 2.7% | [5] 16.2% | [6] 7.3%

O=C(N/N=C/c1ccc(Cl)cc1)C(c1ccccc1)N1CCCCC1 (stereo unspecified)
inactive: [1] 4.7% | [2] -2.65% | [3] -0.2% | [4] 4.6% | [5] 8.55% | [6] 13.7%

Cc1c(O)c(=O)ccn1C1OC(CO)C(O)C1O (stereo unspecified)
inactive: [1] 16.5% | [2] 22.9% | [3] 25.5% | [4] -2.9% | [5] 15.8% | [6] 26%

CCNc1nc(C)nc2c1cnn2-c1ccccc1
inactive: [1] -16.1% | [2] -12.6% | [3] -6.75% | [4] -56.5% | [5] -4.8% | [6] -9.75%

O=[N+]([O-])c1cccc(/C=C/c2cc(N(CCO)CCO)c3ccccc3n2)c1
inactive: [1] 48.1% | [2] 12.8% | [3] 11.1% | [4] 3.5% | [5] -6.6% | [6] 22.2%

COc1ccc(/C=C(\C(C)=O)C(=O)Nc2ccccc2)cc1
inactive: [1] 21.1% | [2] 16.4% | [3] 22.2% | [4] 39.1% | [5] 6.2% | [6] 25.4%

CCOC(=O)N/N=C(/OCC)c1ccccc1
inactive: [1] 9.75% | [2] 2.7% | [3] -7.2% | [4] 5.8% | [5] 13.8% | [6] 5.8%

O=C(OCc1ccccc1CN1CCCC1)c1ccc(Br)cc1
inactive: [1] 11% | [2] -6.05% | [3] -9.9% | [4] -16.9% | [5] 20.1% | [6] -17.9%

O=C(O)C1Cc2ccccc2OC1=O (stereo unspecified)
inactive: [1] -18% | [2] -25.6% | [3] -16.7% | [4] 0.6% | [5] 0.35% | [6] -21.6%

Cc1cccc(S(=O)(=O)c2ccccc2)c1
inactive: [1] 22.9% | [2] 34.1% | [3] -15.7% | [4] 13.1% | [5] 4.35% | [6] 18.6%

NC1=NC(=O)N(C2CC(O)C(COP(=O)(O)O)O2)C(I)C1 (stereo unspecified)
inactive: [1] 31.9% | [2] 0% | [3] 12.9% | [4] -28.6% | [5] -0.6% | [6] 13.2%

O=C1CCSSCCC(=O)NCCCN1
inactive: [1] 1% | [2] -5.3% | [3] -24.4% | [4] 15.2% | [5] -24.1% | [6] -6.3%

O=C(O)CCc1nc(-c2ccccc2-n2cccc2)no1
inactive: [1] -43.8% | [2] -36.1% | [3] -30.4% | [4] 38.2% | [5] -15.4% | [6] 8.2%

COc1ccc(NC(=O)CCCC(=O)CC(=O)c2ccc(Cl)cc2)c(OC)c1
inactive: [1] 32.6% | [2] 13.2% | [3] -0.95% | [4] -20% | [5] -1.95% | [6] 18.1%

O=C(NNC1=NCCCN1)c1ccco1
inactive: [1] 2.1% | [2] -0.75% | [3] 9.25% | [4] -22.2% | [5] 7.5% | [6] -3.85%

CCC(C)C(=O)c1c(O)c(C/C=C(\C)CCC=C(C)C)c(O)c2c(C(O)CC)cc(=O)oc12 (stereo unspecified)
inactive: [1] 21.8% | [2] 15.8% | [3] 14.7% | [4] 18.1% | [5] 20.1% | [6] 42.9%

O=[N+]([O-])c1cc(Br)ccc1P(=O)(O)O
inactive: [1] 9.25% | [2] 8.8% | [3] -1.25% | [4] 7.85% | [5] 16.9% | [6] -4.95%

COc1ccc2c(c1)OC(C)(C)c1c-2n(C)c2c(F)cccc2c1=O
inactive: [1] 14.8% | [2] 8.7% | [3] 16.1% | [4] 14.2% | [5] 5.35% | [6] 29.8%

CC1O[C@@]2(CC[C@H]3[C@@H]4CCC5=CC(=O)CC[C@]5(C)[C@H]4CC[C@@]32C)C1=O (stereo partly specified)
inactive: [1] -0.55% | [2] 4.95% | [3] 11.4% | [4] -16.8% | [5] 26.9% | [6] 25.9%

CN(C)c1nc(OC2C(C(O)CO)OC3OC(C)(C)OC32)nc(N(C)C)n1 (stereo unspecified)
inactive: [1] 31.1% | [2] -11.7% | [3] 6.15% | [4] 18% | [5] -1.05% | [6] -0.65%

CSc1nc(N)c(NS(=O)(=O)c2ccc(NC(C)=O)cc2)c(=O)[nH]1
inactive: [1] 5.85% | [2] 1.8% | [3] 9.05% | [4] -12.7% | [5] 2.45% | [6] 15.4%

C1=C(Oc2ccccc2)C2CC1C1CCCC21 (stereo unspecified)
inactive: [1] -7.85% | [2] -21.4% | [3] -2.65% | [4] 2.05% | [5] -5.95% | [6] 1.85%

O=CC(C(=O)c1ccccc1[N+](=O)[O-])c1ccccc1 (stereo unspecified)
inactive: [1] 9.6% | [2] 5.7% | [3] 15.9% | [4] 15.8% | [5] 13.7% | [6] 13.4%

OC1c2ccccc2CCCC1N1CCCCC1 (stereo unspecified)
inactive: [1] 41% | [2] 5.35% | [3] 27.8% | [4] 6.75% | [5] 12.1% | [6] 16.9%

CN1CCCC1=Nc1ccc([N+](=O)[O-])cc1
inactive: [1] 23.1% | [2] -3.55% | [3] 23% | [4] -29.3% | [5] -11.9% | [6] 25.9%

CCCCCCCCCCNC(=O)CCC(NC(=O)c1ccc(N(C)Cc2cnc3nc(N)nc(N)c3n2)cc1)C(=O)NCCCCCCCCCC (stereo unspecified)
inactive: [1] 5.7% | [2] 3.35% | [3] -4.15% | [4] 6.1% | [5] -13.2% | [6] -3.65%

COC(=O)c1ccc(C(=O)c2ccc(OC)cc2OC)cc1
inactive: [1] -0.1% | [2] -4.05% | [3] -0.85% | [4] -58.8% | [5] 4.15% | [6] -17.4%

NNC(=O)N/N=C1\C(=O)N(c2ccc(Cl)c(Cl)c2)C(=O)C(=O)C1c1nc2ccccc2s1 (stereo unspecified)
inactive: [1] 41.4% | [2] 5.95% | [3] 26.9% | [4] 13.3% | [5] 0% | [6] 26.4%

OCC1C2C=CC(C3C=CC32)C1CO (stereo unspecified)
inactive: [1] 8.4% | [2] -9.8% | [3] -5.7% | [4] -89.7% | [5] -1.6% | [6] 4.25%

Nc1nc2c(ncn2C2OCC(O)C(O)C2O)c(=O)[nH]1 (stereo unspecified)
inactive: [1] 15.6% | [2] -9.7% | [3] -13.8% | [4] -6.15% | [5] 0.75% | [6] -2.3%

COc1ccc(CCNC(=O)CC(C)=O)cc1
inactive: [1] -49.2% | [2] -40.5% | [3] -42.3% | [4] 11.4% | [5] -38% | [6] -41.8%

CCCc1c(N)nc(N)nc1N
inactive: [1] 3.4% | [2] 2.05% | [3] -5.7% | [4] -48.6% | [5] 7.4% | [6] -7.65%

CCN(CC)C(=O)c1ccc[n+](CCC(N)=O)c1
inactive: [1] -1.05% | [2] -17.8% | [3] -3% | [4] 14.8% | [5] -8.5% | [6] 6.6%

O=C1CCC2(c3ccc(Cl)cc3)SCCN12 (stereo unspecified)
inactive: [1] 5.8% | [2] -20.5% | [3] -6.85% | [4] 2.75% | [5] 31.8% | [6] -0.15%

O=Cc1cc2c(cc1-c1cc3c(cc1C=O)OCO3)OCO2
inactive: [1] -3.4% | [2] 8.25% | [3] 6.6% | [4] 9.85% | [5] 13.1% | [6] 0.75%

COC(=O)C(Cc1ccccc1)NC(=O)C1CSC(C)(C)N1C=O (stereo unspecified)
inactive: [1] 3.25% | [2] 16.4% | [3] 21.6% | [4] 3.05% | [5] 22.8% | [6] -20.4%
